From PubChem
CaV13 FRET inh: Primary screen for inhibitors of IQ motif and Ca2+-dependent inactivation inhibitor domain binding in CACNA1D, Förster resonance energy transfer in living cells, … | inhibition, % at 12.3 µM | 340,000 compounds, 0.098% hits | AID 743397 | HEK cells, CFP/YFP FRET ICDI-IQ, plate reader, 10 min; percent FRET-ratio fall versus neutral wells;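 active = mean replicate inhibition of at least 30% and at least 1% of replicates passing that level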
GC-B act: GC-B (human) receptor activation; HEK293-GC-B cells, CNP EC30, cGMP TR-FRET; 0% at EC30 CNP, 100% saturating CNP; activation, % at 10 µM; 370,000 compounds, 0.11% hits;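 active = activation at 10 µM reaching about 35% in either raw or pattern-adjusted values, limit read from the data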
Rin1 Abl inh: human Rin1-Abl interaction inhibition; TR-FRET Rin1/Abl binding, biochemical; 360,000 compounds, 0.4% hits; P00519+Q13671; inhibition, % at 7.35 µM; in the data active = inhibition above about 5%, passing the limit was not always enough
Target sequence (P00519 whole entry, looked up): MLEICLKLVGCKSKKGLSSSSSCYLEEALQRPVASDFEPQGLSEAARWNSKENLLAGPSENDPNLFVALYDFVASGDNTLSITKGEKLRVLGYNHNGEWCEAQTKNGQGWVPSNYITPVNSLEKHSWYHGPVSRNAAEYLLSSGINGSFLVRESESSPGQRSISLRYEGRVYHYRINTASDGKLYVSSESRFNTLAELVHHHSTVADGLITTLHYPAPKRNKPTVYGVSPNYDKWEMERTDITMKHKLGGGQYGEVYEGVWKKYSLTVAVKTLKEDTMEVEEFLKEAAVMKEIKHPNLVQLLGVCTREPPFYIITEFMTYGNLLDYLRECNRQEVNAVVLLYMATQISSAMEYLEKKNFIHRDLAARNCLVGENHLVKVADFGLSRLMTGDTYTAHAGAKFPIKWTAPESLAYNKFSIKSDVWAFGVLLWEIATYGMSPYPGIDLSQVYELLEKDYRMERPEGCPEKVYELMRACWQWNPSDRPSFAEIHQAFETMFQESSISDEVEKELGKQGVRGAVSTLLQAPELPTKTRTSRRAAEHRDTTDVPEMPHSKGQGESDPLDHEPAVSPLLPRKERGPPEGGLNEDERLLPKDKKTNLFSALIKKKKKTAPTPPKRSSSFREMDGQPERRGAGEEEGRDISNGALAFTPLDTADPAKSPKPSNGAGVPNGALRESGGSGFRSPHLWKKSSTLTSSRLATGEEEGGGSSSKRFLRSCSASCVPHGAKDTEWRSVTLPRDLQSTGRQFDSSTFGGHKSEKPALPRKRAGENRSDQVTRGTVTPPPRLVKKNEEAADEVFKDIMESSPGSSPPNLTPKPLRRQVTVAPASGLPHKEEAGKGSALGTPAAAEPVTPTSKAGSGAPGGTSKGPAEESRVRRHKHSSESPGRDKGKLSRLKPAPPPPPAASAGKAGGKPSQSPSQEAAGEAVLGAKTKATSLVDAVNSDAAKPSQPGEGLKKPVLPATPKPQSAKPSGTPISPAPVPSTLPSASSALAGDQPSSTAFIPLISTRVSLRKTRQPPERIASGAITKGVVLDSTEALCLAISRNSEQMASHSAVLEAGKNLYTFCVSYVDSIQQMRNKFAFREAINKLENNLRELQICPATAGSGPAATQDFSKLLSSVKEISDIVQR
Target sequence (Q13671 whole entry, looked up): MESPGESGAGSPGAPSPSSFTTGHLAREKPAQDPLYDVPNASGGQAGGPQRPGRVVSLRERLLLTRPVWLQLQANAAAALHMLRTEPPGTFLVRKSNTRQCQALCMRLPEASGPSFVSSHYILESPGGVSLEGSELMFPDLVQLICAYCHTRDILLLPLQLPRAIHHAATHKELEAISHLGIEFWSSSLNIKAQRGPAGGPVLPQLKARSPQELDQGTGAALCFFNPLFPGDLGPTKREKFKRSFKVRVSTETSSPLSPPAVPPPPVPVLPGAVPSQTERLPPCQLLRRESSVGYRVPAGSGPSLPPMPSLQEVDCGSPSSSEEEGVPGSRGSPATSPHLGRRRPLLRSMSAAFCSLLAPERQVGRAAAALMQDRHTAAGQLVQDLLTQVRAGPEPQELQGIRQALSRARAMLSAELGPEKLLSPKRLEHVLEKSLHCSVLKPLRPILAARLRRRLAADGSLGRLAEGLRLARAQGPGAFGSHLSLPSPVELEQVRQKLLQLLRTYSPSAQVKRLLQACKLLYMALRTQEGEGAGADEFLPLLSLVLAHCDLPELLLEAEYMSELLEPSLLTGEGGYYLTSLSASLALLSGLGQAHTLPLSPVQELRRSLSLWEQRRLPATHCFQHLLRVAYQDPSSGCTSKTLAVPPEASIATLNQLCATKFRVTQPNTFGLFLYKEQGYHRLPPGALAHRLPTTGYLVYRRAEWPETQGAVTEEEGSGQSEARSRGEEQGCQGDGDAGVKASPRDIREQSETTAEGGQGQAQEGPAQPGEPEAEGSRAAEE
GC-A act: GC-A (human) enzyme activation; P16066; HEK293 GC-A cells, cGMP TR-FRET, EC30 ANP; 0% at EC30 ANP, 100% saturating ANP; activation, % at 10 µM; 370,000 compounds, 0.14% hits; in the data active = activation above about 40%
Rin1 Abl conf: confirmation of inhibitors of human Rin1-Abl interaction. shares compounds with Rin1 Abl inh. TR-FRET Rin1-Abl binding, purified proteins. inhibition, % at 7.35 µM. 1,300 compounds, 49% hits. AID 602124
GFP quencher: counter-screen for Rin1-Abl inhibitors: GFP fluorescence quenchers; shares compounds with Rin1 Abl inh; inhibitors/quenchers counterscreen; inhibition, % at 6.75 µM; 1,300 compounds, 8.5% hits; AID 602125;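 note: ABL1-eGFP fusion protein alone without its partner RIN1-SBP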
GFP quench dose: quenches GFP in dose response, Rin1-Abl counter-screen; shares compounds with Rin1 Abl inh; GFP fluorescence interference/quenching counterscreen; IC50, µM; 230 tested, under 10 active; call rule not given here;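 note: ABL1-eGFP fusion protein alone without its RIN1 binding partner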
Each line names hits and unclear results; the compound was inactive in the other large screens (follow-up assays come after a bar, where shown). Compounds with a hit are over-represented: about 0.67% of the library has one in this group of screens. Cut-off read from the data, not from the text of the source, unless noted: active = inhibition above about 6.5%; inactive = the rest.

CCCCOc1ccc(C(=O)N(Cc2ccco2)C2CCS(=O)(=O)C2)cc1 (stereo not drawn)	Rin1 Abl inh 9.6 (no result: CaV13 FRET inh, GC-B act, GC-A act) | Rin1 Abl conf inactive | GFP quencher inactive
COCCC1CCCCN1C(=O)c1ccc(OC2CCN(C(C)=O)CC2)c(OC)c1 (stereo not drawn)	Rin1 Abl inh 13 | Rin1 Abl conf inactive | GFP quencher inactive
COC(=O)[C@]12C[C@H](CC(=O)NCC34CC5CC(CC(C5)C3)C4)C(=O)N(CCc3ccc(OC)c(OC)c3)C1=C[C@H](C(C)C)O[C@@H]2C1CC1	none (no result: CaV13 FRET inh, Rin1 Abl inh)
CN=c1scc(-c2cccs2)n1/N=C/c1ccccc1O	none (no result: CaV13 FRET inh)
CC(C)N(CC(N)=O)C(=O)c1sc2cc(F)ccc2c1Cl	Rin1 Abl inh 7.0 | Rin1 Abl conf inactive | GFP quencher inactive
CCOC(=O)N1CCC2(CC1)C(C#N)=C(N)OC1=C2C(=O)CC(C)C1 (stereo not drawn)	Rin1 Abl inh 17 | Rin1 Abl conf inactive | GFP quencher inactive
COc1ccccc1C(=O)NCC1CCN(c2ccc(S(=O)(=O)N3CCOCC3)cc2)CC1	Rin1 Abl inh 22 | Rin1 Abl conf 13 | GFP quencher inactive
O=C1OC(NCc2cccnc2)(c2ccc(Cl)cc2)c2ccccc21 (stereo not drawn)	Rin1 Abl inh 12.4 | Rin1 Abl conf 7.4 | GFP quencher inactive
Cc1ccc(S(=O)(=O)N2C[C@H]3[C@H]4C(=O)N(c5ccccc5)C(=O)[C@H]4CC(=O)[C@H]3[C@@H]2c2cccc3ccccc23)cc1	Rin1 Abl inh 48.0 | Rin1 Abl conf inactive | GFP quencher inactive
COc1ccc(-c2cnc(N)nc2-c2ccc(OCc3ccccc3)cc2O)cc1	none
CC1CCN(c2nc3c(c(=O)n(C)c(=O)n3C)n2CCSc2nc3ccccc3s2)CC1	none
N#CCC[C@@H]1CC[C@]2(CCCN(C(=O)c3ccc4ccccc4n3)C2)O1	none (no result: CaV13 FRET inh, Rin1 Abl inh)
CC(Oc1ccc(Cl)cc1Cl)C(=O)NNC(=O)c1cccnc1 (stereo not drawn)	Rin1 Abl inh 8.9 | Rin1 Abl conf inactive | GFP quencher inactive
CSc1ccc(-c2cnc(N3CCC(C(N)=O)CC3)s2)cc1	none (no result: CaV13 FRET inh, Rin1 Abl inh)
CSCCCNC(=O)Cn1nc(Cc2ccncc2)c2ccccc2c1=O	none (no result: CaV13 FRET inh, Rin1 Abl inh)
COC(=O)c1ccc(CSc2nnc(CNC(=O)c3ccc(OC)cc3)o2)o1	none
COc1cc(/C=N/n2c(-c3cc(-c4ccccc4)n[nH]3)n[nH]c2=S)ccc1OCc1ccccc1	none (no result: CaV13 FRET inh, Rin1 Abl inh)
Cc1ccc(-c2cc3nc(-c4ccco4)cc(N4CCN(Cc5ccoc5)CC4)n3n2)cc1	none (no result: CaV13 FRET inh, Rin1 Abl inh)
Cc1cc(S(=O)(=O)N2CCN(C(=O)CCC(=O)N3CCOCC3)CC2)ccc1Br	Rin1 Abl inh 15.8 | Rin1 Abl conf 21.1 | GFP quencher inactive | GFP quench dose inactive
COC(=O)CN1C(=O)[C@@H]2[C@H](C1=O)[C@@H]1CC(C(=O)OC)=C[C@@H](C(=O)OC)[C@@H]3C1=C(C(=O)[C@@]3(C)NC(=O)c1ccccc1)[C@@H]2C	Rin1 Abl inh 14.5 | Rin1 Abl conf inactive | GFP quencher inactive
CC[C@]12c3[nH]c4ccc(Cl)cc4c3CCN1C(=O)[C@@H](CC(=O)NC(C)(C)C)C[C@@H]2C(=O)N1CCN(C(=O)c2ccco2)CC1	none
Cc1nc2ccccc2c(=O)n1/N=C/c1ccc(O)c(O)c1O	Rin1 Abl inh 27 | Rin1 Abl conf 15 | GFP quencher 23
CN1OC[C@@H]2CN(C(=O)CCc3ccccc3)[C@H](c3ccccc3Br)C[C@@H]21	Rin1 Abl inh 14.5 | Rin1 Abl conf 11.6 | GFP quencher inactive
Cc1ccc2c(Cl)c(C(=O)N/N=C/c3cccn3C)sc2c1	none
COC(=O)c1ccc(COC(=O)c2ccc(CO)cc2)o1	Rin1 Abl inh 7.3 | Rin1 Abl conf inactive | GFP quencher inactive
CC(=O)N[C@@H]1C[C@@H]2O[C@@H](CO)CC[C@@H]2O[C@@H]1CCc1ccc(C#CC2(O)CCCC2)cc1	none (no result: CaV13 FRET inh, Rin1 Abl inh)
Cc1c(Nc2nc3ccccc3nc2N2CCN(c3ccccc3)CC2)c(=O)n(-c2ccccc2)n1C	none
